Compounds with a hit are over-represented: about 3.5% of the library has one in this group of screens.
KCNK3 inh = human KCNK3 channel inhibition, primary screen; O14649; CHO-KCNK3 thallium flux, FluxOR fluorescence; active compounds read low; B-score at 10 µM; actives 0.84% (n = 340,000);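 active means B-score under library mean minus 4 SD, starting fluorescence ratio at most library mean plus 5 SD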;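 further: more negative B-score means stronger inhibition of thallium flux through KCNK3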
KCNK9 block = blocks the human KCNK9 two-pore domain potassium channel | Q9NPC2 | B-score at 10 µM | actives 1.2% (n = 310,000) | HEK293 KCNK9, FluxOR thallium flux fluorescence; active compounds read low | AID 488922;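 active means ratio B-score over 3 SD below the library mean, with starting fluorescence within 5 SD of its mean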;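 further: negative B-score means less thallium flux so channel inhibition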
TMEM16A act = mouse TMEM16A channel activation, primary screen; HEK293 TMEM16A/YFP-H148Q/I152L, iodide quench fluorescence; active compounds read low; B-score at 10 µM; actives 0.3% (n = 340,000); AID 623877;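 active means fluorescence-ratio B-score plate-corrected deviation score at least 3 library SD below zero, with starting fluorescence score within 5 deviations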;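 further: channel opened by trigger with iodide after compound preincubation; score built on the fluorescence ratio of max minus min over baseline; more negative score means more quench and so TMEM16A activation or potentiation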
Target sequence (Q8BHY3 whole entry, looked up): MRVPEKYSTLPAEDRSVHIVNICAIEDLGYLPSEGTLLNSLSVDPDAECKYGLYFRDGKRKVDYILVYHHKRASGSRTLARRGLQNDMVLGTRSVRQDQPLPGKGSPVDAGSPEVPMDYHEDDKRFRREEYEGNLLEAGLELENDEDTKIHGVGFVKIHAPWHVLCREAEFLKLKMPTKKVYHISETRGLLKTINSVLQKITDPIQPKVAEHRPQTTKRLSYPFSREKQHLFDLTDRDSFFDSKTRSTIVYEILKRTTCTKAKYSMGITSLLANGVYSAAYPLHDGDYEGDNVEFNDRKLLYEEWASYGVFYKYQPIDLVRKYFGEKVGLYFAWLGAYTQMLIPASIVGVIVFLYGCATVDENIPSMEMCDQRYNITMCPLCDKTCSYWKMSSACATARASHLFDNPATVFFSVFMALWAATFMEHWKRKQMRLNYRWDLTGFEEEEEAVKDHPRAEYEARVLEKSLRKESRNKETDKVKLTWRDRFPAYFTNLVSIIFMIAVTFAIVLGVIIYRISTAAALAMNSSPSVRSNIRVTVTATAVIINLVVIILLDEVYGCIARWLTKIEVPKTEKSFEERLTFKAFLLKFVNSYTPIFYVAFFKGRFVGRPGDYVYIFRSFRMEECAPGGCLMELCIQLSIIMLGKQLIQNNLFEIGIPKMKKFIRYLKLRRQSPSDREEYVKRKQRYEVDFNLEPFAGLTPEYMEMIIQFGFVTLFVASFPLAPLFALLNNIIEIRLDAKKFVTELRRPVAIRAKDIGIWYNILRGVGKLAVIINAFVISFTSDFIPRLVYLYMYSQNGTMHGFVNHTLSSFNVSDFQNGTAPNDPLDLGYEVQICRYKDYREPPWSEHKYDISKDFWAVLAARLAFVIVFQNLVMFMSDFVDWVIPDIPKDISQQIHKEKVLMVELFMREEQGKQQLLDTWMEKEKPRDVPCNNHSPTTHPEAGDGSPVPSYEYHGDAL
ANO1 block = blocks the mouse calcium-activated chloride channel TMEM16A | HEK293 TMEM16A/YFP iodide influx fluorescence, ionomycin | normalized B-score (activity score, 25-100; higher = stronger inhibition) at 10 µM | actives 1.2% (n = 310,000) | AID 588511;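 active means ratio plate-corrected score three or more library SD toward inhibition, starting fluorescence score within five deviations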;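 further: score derived from kinetic fluorescence span divided by baseline fluorescence per well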
Kir21 block = Kir2.1 (mouse) channel inhibition. HEK293-Kir2.1, FluxOR thallium flux fluorescence; active compounds read low. B-score at 10 µM. P35561. actives 0.85% (n = 310,000);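 active means fluorescence ratio B-score at or below minus 3 SD of library scores, with starting-brightness B-score within 2 SD, cut at about -4.2 in these data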;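 further: channel flux triggered by added potassium and thallium sulfate stimulus; B-score of peak minus minimum fluorescence over baseline after thallium stimulus; more negative B-score means stronger Kir2.1 block with less thallium influx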
Starred values were filed as active, the others as inactive.

`Cc1oc(C(C)(C)C)cc1C(=O)Nc1cccc(C(=O)O)c1` gave KCNK3 inh inactive, KCNK9 block inactive, TMEM16A act inactive, ANO1 block inactive and Kir21 block -0.32.
Cc1ccc(C(=O)Nc2nc(-c3ccco3)c(-c3ccco3)s2)o1 was read as KCNK3 inh -10.8* and TMEM16A act inactive.
`CC(=O)Nc1cccc(-c2nc3ccccc3[nH]2)c1` gave KCNK3 inh inactive, KCNK9 block inactive, TMEM16A act inactive, ANO1 block inactive and Kir21 block -0.42.
Screening N#Cc1ccsc1NC(=O)c1cnccn1 returned KCNK3 inh inactive, KCNK9 block inactive, TMEM16A act inactive, ANO1 block inactive and Kir21 block -1.29.
Screening COc1ccc2oc(=N)c(C(=O)Nc3ccccc3Cl)cc2c1 returned KCNK3 inh inactive, KCNK9 block inactive, TMEM16A act inactive, ANO1 block inactive and Kir21 block -0.76.
Screening CC(NC(=O)C1CCC(C)(C(=O)O)C1(C)C)c1ccccc1 (configuration not stated) returned KCNK3 inh inactive, KCNK9 block inactive, TMEM16A act inactive, ANO1 block inactive and Kir21 block 1.08.
For S=C(NCCSCc1c(Cl)cccc1Cl)Nc1ccccc1 the results were KCNK3 inh inactive, KCNK9 block inactive, TMEM16A act inactive, ANO1 block 100* and Kir21 block -5.13*.
Screening N#CC(C#N)=C(Nc1ccc(F)cc1)SCc1cccc(Br)c1 returned KCNK3 inh inactive, KCNK9 block inactive, TMEM16A act inactive, ANO1 block 100* and Kir21 block -3.2.
O=C(C1CCN(S(=O)(=O)c2cccc3nsnc23)CC1)N1CC=C(c2ccccc2)CC1 was read as KCNK3 inh inactive, KCNK9 block inactive, TMEM16A act inactive, ANO1 block 25* and Kir21 block -0.75.
Screening O=S(=O)(c1cccc2cnccc12)N1CCNCC1 returned KCNK3 inh inactive, TMEM16A act -11.7* and ANO1 block inactive.
Screening CN(CC(=O)Nc1cccc(F)c1)C(=O)CCCN1C(=O)c2cccc3cccc(c23)C1=O returned KCNK3 inh inactive, KCNK9 block inactive, TMEM16A act inactive, ANO1 block inactive and Kir21 block -0.54.
`C=C(C)c1cccc(C(C)(C)NC(=O)NNC(=O)c2ccccc2O)c1` gave KCNK3 inh inactive, KCNK9 block inactive, TMEM16A act inactive, ANO1 block inactive and Kir21 block 0.38.
Cc1cc(Nc2ccccc2Cl)nc(-c2ccccc2O)n1 was read as KCNK3 inh inactive, KCNK9 block inactive, TMEM16A act inactive, ANO1 block inactive and Kir21 block 1.35.
Cc1ccccc1NS(=O)(=O)c1cc(C(=O)Nc2ccccc2-c2ccccc2)ccc1Cl was read as KCNK3 inh inactive, KCNK9 block -7.24*, TMEM16A act inactive, ANO1 block inactive and Kir21 block -1.28.
`O=Cc1[nH]c2ccccc2c1N(C(=O)CCl)c1ccc([N+](=O)[O-])cc1` gave KCNK3 inh inactive, KCNK9 block inactive, TMEM16A act inactive, ANO1 block 25* and Kir21 block -5.55*.
Cc1ccc(NC(=O)c2c(Cl)nc3ccccn23)cc1 was read as KCNK3 inh inactive, KCNK9 block inactive, TMEM16A act -6.09*, ANO1 block inactive and Kir21 block 0.17.
`COC(=O)c1cccc(NC(=S)Nc2ccc(Cl)c(Cl)c2)c1` gave KCNK3 inh inactive, KCNK9 block inactive, TMEM16A act inactive, ANO1 block 100* and Kir21 block 0.07.
`COC(=O)C1=C(C)N(Cc2ccccc2)C(=NCC(C)C)N[C@H]1c1ccccc1` gave KCNK9 block inactive, ANO1 block inactive and Kir21 block -8.17*.
For CCN(CC)CC(O)COC(c1ccccc1)c1ccccc1 (configuration not stated) the results were KCNK3 inh inactive, KCNK9 block inactive, TMEM16A act inactive, ANO1 block inactive and Kir21 block 0.28.
Cc1ccc(C)c(NC(=O)c2ccccc2C(=O)c2ccccc2)c1 was read as KCNK9 block -10.2*, ANO1 block inactive and Kir21 block -2.08.
`Clc1ccc(CN=C(Nc2ccccc2)NC2CCCCC2)cc1` gave KCNK3 inh inactive, KCNK9 block inactive, TMEM16A act inactive, ANO1 block inactive and Kir21 block -5.23*.
`CCN(Cc1ccccc1)C1CCN(Cc2ccc(SC)cc2)CC1` gave KCNK3 inh inactive, KCNK9 block inactive, TMEM16A act inactive, ANO1 block inactive and Kir21 block -4.64*.
For O=C(NC(=S)Nc1ccc2cn[nH]c2c1)c1ccccc1 the results were KCNK3 inh inactive, KCNK9 block inactive, TMEM16A act inactive, ANO1 block inactive and Kir21 block 0.99.
For Cc1ccc(Sc2ccc(NC(=O)CCN3C(=O)NC4(CCCC4)C3=O)cc2)c(C)c1 the results were KCNK3 inh inactive and TMEM16A act -24*.
`Cc1ccc(-c2nn(CC(=O)NCc3cc(-c4nn(C)c(=O)c5ccccc45)ccc3C)c(=O)c3ccccc23)cc1` gave KCNK3 inh inactive, KCNK9 block inactive, TMEM16A act -7.78*, ANO1 block inactive and Kir21 block 0.04.
Screening CCOc1cc(/C=C2\N=C(SCC)SC2=O)cc([N+](=O)[O-])c1OC(C)=O returned KCNK3 inh inactive, KCNK9 block inactive, TMEM16A act inactive, ANO1 block 100* and Kir21 block 0.86.
`CC(C)NC(=O)CC(c1ccccc1)c1cc(Br)ccc1O` (configuration not stated) gave KCNK3 inh inactive, KCNK9 block inactive, TMEM16A act inactive, ANO1 block inactive and Kir21 block -0.18.
`CC1CC(C)CN(C(=O)C2CCN(S(=O)(=O)c3cccc4cccnc34)CC2)C1` (configuration not stated) gave KCNK3 inh inactive, KCNK9 block inactive, TMEM16A act inactive, ANO1 block inactive and Kir21 block -0.27.
`CN(C)C(=O)c1cc(Cl)ccc1Sc1cc(Cl)ccc1Cl` gave KCNK3 inh inactive, KCNK9 block inactive, TMEM16A act inactive, ANO1 block inactive and Kir21 block -5.43*.
CCCc1cc(-c2nc(-c3ccc(Cl)cc3)cs2)ccn1 was read as KCNK3 inh inactive, KCNK9 block -6.61*, TMEM16A act inactive, ANO1 block inactive and Kir21 block -3.29.
`CC1CCN(c2ccccc2NC(=S)NC(=O)c2cccs2)CC1` gave KCNK3 inh inactive, KCNK9 block inactive, TMEM16A act inactive, ANO1 block inactive and Kir21 block -0.02.
Screening O=C(CN1CCN(c2cccc(C(F)(F)F)c2)CC1)N(C1CCCC1)C1CCS(=O)(=O)C1 (configuration not stated) returned KCNK3 inh -8.73* and TMEM16A act inactive.
`C/C(=N\NC(=O)Cc1ccc(Cl)cc1)c1ccccc1O` gave KCNK3 inh inactive, KCNK9 block inactive, TMEM16A act inactive, ANO1 block inactive and Kir21 block 1.45.
`COc1ccc(OCCNS(=O)(=O)c2ccc3oc4ccccc4c3c2)cc1` gave KCNK3 inh inactive, KCNK9 block inactive, TMEM16A act inactive, ANO1 block inactive and Kir21 block -0.8.

Compound activity (PubChem BioAssay)
